Screening results as filed in PubChem BioAssay.
RGS4 inh: human RGS4 inhibition | P49798 | Transcreener GDP fluorescence polarization, RGS4-accelerated GTP hydrolysis | Potency, µM (highest dose often 114 µM), without a hit: at the highest dose activity change, negative = inhibition, most hits filed as inhibitors | 390,000 tested, 0.039% active; also: potency is read from the fitted curve at half-maximal effect; % is scaled to controls: 0 for no effect and ±100 for the full control effect; nearly all actives have a fitted effect of over 75% in size
Target sequence (P49798 whole entry, looked up): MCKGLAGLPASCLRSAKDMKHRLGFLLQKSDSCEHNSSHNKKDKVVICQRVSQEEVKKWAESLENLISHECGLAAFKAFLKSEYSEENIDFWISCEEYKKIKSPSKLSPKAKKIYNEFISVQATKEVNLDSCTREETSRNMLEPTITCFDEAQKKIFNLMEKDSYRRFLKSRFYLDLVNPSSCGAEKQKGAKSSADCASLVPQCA
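MLSMR compounds (23 nl, pin-transferred) preincubated 10 min at room temperature with a 500nM (2x) first reagent, then RGS4 at 900nM (2x) plus Transcreener GDP mix added; fluorescence polarization (620/688 nm) read before and after 90 min at 30 °C.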
IDH1 R132H inh: human IDH1 R132H inhibition | O75874 | IDH1-R132H enzyme, NADPH consumption, diaphorase/resazurin fluorescence | Potency, µM (top dose mostly 76.6 µM), without a hit: at the highest dose activity change, negative = inhibition, actives largely listed as inhibitors | 390,000 tested, 0.093% active | AID 602179; also: potency is read from the fitted curve at half-maximal effect; % is scaled to controls: 0 for no effect and ±100 for the full control effect; nearly all actives have a fitted effect of over 65% in size
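IDH1-R132H (0.5 ug/mL dispensed) in pH 7.5 Tris buffer was preincubated 30 min with compound, then given a substrate mix of 0.016 mM NADPH and 2 mM alpha-KG for 80 min at room temperature; remaining NADPH was read by diaphorase/resazurin fluorescence.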
Mito fusion act: inhibitors of mitochondrial division or activators of mitochondrial fusion; 320,000 tested, 0.23% active; Potency, µM (titrated, usually from 46.1 µM), for inactives: at the top dose growth rescue (activation), actives largely listed as activators; S. cerevisiae fusion-defective mutant growth rescue, CellTiterGlo 48 h; also: potency is read from the fitted curve at half-maximal effect; % of control where 0% means no effect; nearly all actives have a fitted effect of over 45% in size
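Growth-rescue viability read-out: after 48 h at the non-permissive 37C in glycerol/ethanol YPEG, yeast mitochondrial fusion mutants are measured by CellTiterGlo luminescence; compounds (23 nl pinned per well) restoring growth score as division inhibitors or fusion activators.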
LDHA block: inhibitors of human lactate dehydrogenase A | activity change, % (values are at about 110 or 230 µM) | 480,000 tested, 0.15% active | P00338 | AID 1347041 | purified LDHA, NADH/diaphorase-resazurin fluorescence; active compounds read low; in the data active = activity change below about -30%; inconclusive = mostly about -25% to -30%;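 also: plate controls were DMSO wells for no effect and wells without enzyme for full effect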
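LDH5 2 nM; NADH 0.06 mM, pyruvate 0.2 mM; 200 mM Tris pH 7.4, EDTA, Tween-20; 5 min RT. Detection: diaphorase 0.133 mg/mL + resazurin 37 µM, fluorescence ex540/em590 at 0 and 20 min; normalized to enzyme-free and DMSO wells.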
ClpP mod: qHTS Assay for Activators of ClpP; purified B. subtilis ClpP, FRET peptide cleavage, 20 min; Potency, µM (series often up to 57.5 µM), inactives show at the highest dose activity change, negative = active; ATP-dependent Clp protease proteolytic subunit (Bacillus subtilis (strain 168)), P80244; 340,000 tested, 1.9% active; active = well fitted falling curve with a large enough effect; inconclusive = small, poorly fitted or top-dose-only effect; inactive = no such curve, though single readings can be large or run the other way; also: potency is read from the fitted curve at half-maximal effect; the source files actives as falling curves though it sought activators and does not explain the sign; nearly all actives have a fitted effect of over 65% in size
Target sequence (P80244 whole entry, looked up): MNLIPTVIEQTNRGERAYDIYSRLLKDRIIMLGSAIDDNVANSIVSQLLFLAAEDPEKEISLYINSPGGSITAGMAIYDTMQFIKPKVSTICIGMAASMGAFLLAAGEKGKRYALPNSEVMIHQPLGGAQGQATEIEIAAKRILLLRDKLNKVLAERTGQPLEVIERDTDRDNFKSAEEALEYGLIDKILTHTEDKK
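FRET quenching reversal measured ClpP activation: 10 microg/mL B. subtilis ClpP at pH 8 with the FRET-FV decapeptide, read at 430 nm after 320 nm excitation. The 20-min minus 0-min signal was scaled between DMSO/no-enzyme wells and ADEP (5.8 microM final).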
ASM inhibitor: inhibitors of human secretory acid sphingomyelinase; AID 504937; placental ASM, HMU-PC fluorogenic substrate, 60 min; Potency, µM (doses to about 57.5 µM), for inactives: at the top dose activity change, negative = inhibition, most hits filed as inhibitors; P17405; 340,000 tested, 0.006% active; also: potency is read from the fitted curve at half-maximal effect
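Human placenta-derived ASM enzyme was preincubated with compound for 10 minutes at room temperature, then given fluorogenic substrate HMU-PC0 (9 uM final) for 60 minutes at 37 °C; a pH 10 stop preceded fluorescence reading at Ex 386/Em 447 nm.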
* hit, by the source's call; i = inactive; ? = inconclusive; . = not tested or not shown; ! = not confirmed by another sample; [ ] = dose if it differs, or a comment. The full list was thinned out, with hits kept by preference. Unless noted, calls follow the shape of the dose curve; as a rule, active = well fitted curve in the direction sought with a large enough effect; inconclusive = small, poorly fitted or top-dose-only effect, or another doubt; inactive = no such curve, though single readings can be large; an effect the other way counts as inactive or inconclusive.

SMILES	RGS4 inh	IDH1 R132H inh	Mito fusion act	LDHA block	ClpP mod	ASM inhibitor
Cc1oc(-c2cccs2)nc1CC(=O)N1CCC(C(=O)NCc2ccccc2)CC1	.	.	.	-24	.	.
CC(=O)c1ccc(SCC(=O)Nc2ccc(N3CCCC3=O)c(C)c2)c(F)c1	.	.	.	1	.	.
COc1ccc2oc(=O)c(-c3csc(Nc4cccc(O)c4)n3)cc2c1	?	5%	16µM*	2	0%	10%
CNC(=O)c1cc2cc(OC)ccc2n1CCN(Cc1ccccc1)Cc1ccccc1	-14%	-1%	16%	2	22µM*	-1%
COc1ccc(C(=O)N2CCN(c3ccc([N+](=O)[O-])c(-n4nc(C)c5ccccc5c4=O)c3)CC2)cc1	.	.	.	2	.	.
CC(C)CCNC(=O)Cn1c(-c2cccs2)cc2cc(F)ccc21	2%	15%	.	-3	32µM*	.
CCOC(=O)N1CCc2c(sc3c2C(=O)NC(c2ccc(OC)cc2)N3)C1 (stereo not drawn)	.	.	.	-1	.	.
Cc1ccc(NC(=O)CSCC(=O)Nc2nnc(C)s2)cc1	-15%	-2%	3%	-2	28µM*	4%
N#Cc1nc(-c2ccc(F)cc2)oc1NCc1cccc2c1OCO2	-2%	14%	14%	0	4%	-6%
CCc1ccc(N(C(=O)Cc2cccs2)C(C(=O)NC2CCCCC2)c2cn(C)nc2C)cc1 (stereo not drawn)	-17%	0%	2%	0	-1%	1%
Cc1cccc(OCc2ccc(-c3nc(C#N)c(N4CCC(C(N)=O)CC4)o3)o2)c1	-5%	14%	.	0	4%	.
COc1ccc(OC)c(/C=N/NC(=O)CCc2ccc(O)c(O)c2)c1	15%	10%	3%	13	8.9µM*	10%
COc1ccc(Br)cc1CSc1nnc(C2CC2)n1C	.	.	.	14	.	.
COc1ccc(-n2nc3c(N4CCCC(C(=O)NCc5ccccc5C)C4)nnc(C)c3c2C)cc1 (stereo not drawn)	?	4%	-2%	-7	28µM*	.
COC(=O)c1sc2nc(N3CCCCC3)c3c(c2c1N)CCCC3	-15%	2%	?	2	10µM*	i
CCc1nnc(N2C(=O)c3cccc4cccc(c34)C2=O)s1	7%	6%	-9%	2	16µM*	3%
CCN1CCN(c2oc(-c3ccc(COc4ccc(C)cc4)o3)nc2C#N)CC1	2%	0%	.	-4	32µM*	.
CC(C)CCN1CCNC(=O)C1CC(=O)N(C)CCCN1CCOCC1 (stereo not drawn)	24%	4%	1%	-4	32µM*	3%
O=C(CSc1nc2ccccc2o1)Nc1nc(-c2ccccc2)cs1	-24%	3%	16µM*	0	?	-7%
COCc1cc(=O)n2[nH]c(C(C)(C)C)cc2n1	-14%	2%	4%	5	.	3%
Cc1cccc(-n2c(O)c(C=Nc3ccc(O)cc3)c3ccccc3c2=O)n1	4%	6%	-6%	1	7.1µM*	2%
CC1CCC(NC(=O)C23CC4CC(CC(Cl)(C4)C2)C3)CC1 (stereo not drawn)	.	.	.	-6	.	.
Cc1cc(C)c2c(C)c(C(=O)NCc3ccncc3)oc2c1	0%	0%	-1%	-14	?	-1%
COc1ccc(-c2nc(C#N)c(N3CCCCC3)o2)cc1	16%	1%	14%	-5	-2%	6%
Cc1nc(N2CCOCC2)c2cc(-c3ccccc3)sc2n1	-25%	8%	0%	-3	32µM*	-6%
COc1nc(-c2ccc(Cl)cc2)ccc1-c1noc(-c2ccco2)n1	-5%	5%	-3%	-37*	-23%	1%
N=c1c(C(=O)NCc2ccco2)cc2c(=O)n3ccccc3nc2n1CC1CCCO1 (stereo not drawn)	6%	-1%	.	-1	28µM*	336%
Cc1ccn2c(/C=N/OCc3cccc(F)c3)c(-c3ccc(Cl)cc3)nc2c1	-1%[11.4 µM]	-1%	-2%	0	25µM*	7%
